Experimental findings from the supplement of paper PMC10646978 are described below.

± gives the standard deviation.

What all share (conditions): modulator concentration 10 µM
The test system of assay [1] is RAW-Dual (murine macrophage reporter line). Nature of the assay: NF-kB reporter (SEAP) activity fold change vs agonist alone; higher = enhanced NF-kB activity. The gist of the method: (§1)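 RAW-Dual murine macrophage reporter cells were seeded at 50 000 per well in 384-well plates and pre-incubated 1 hour at 37 °C with compound pin-transferred to 10 μM final. After 1 hour, a PRR agonist was added and cells incubated overnight. Supernatant NF-κB (SEAP, QUANTI-Blue, 620 nm absorbance) and IRF (Lucia luciferase, QUANTI-Luc, luminescence) signals were divided by the mean agonist-only control on the same plate to give fold change. Two replicate plates were averaged, with errors by propagation.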

The test system is the same in assay [2]. As to the kind of experiment: IRF reporter (Lucia luciferase) activity fold change vs agonist alone; higher = enhanced IRF activity. The gist of the method: as §1
Assay [3] shares this test system. Nature of the assay: viability score (confluency relative to resting cells, overnight) (fraction); higher = more viable, active = viable (0.7 or more). Put shortly:
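RAW-Dual macrophages in 384-well plates were treated overnight with compound at 10 μM final. IncuCyte imaging recorded confluency, and IncuCyte software built two confluency masks across every imaged well. The viability score expresses confluency relative to resting cells and was judged against a cutoff, which a compound met only if both masks exceeded 70% of resting cells.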

The mark [4] stands for this setting: agonist: CpG ODN 1826 0.5 ug/mL.

`Nc1ncnc2c1ncn2C1OC(COP(=O)(O)O)C(O)C1O` (stereo not given): the NF-kB reporter in assay [1] (setting [4]) came to 1.9 ± 0.51; in assay [1] (agonist: LPS 0.1 ug/mL) it was 1.3 ± 0.089; in assay [1] (agonist: MPLA […]), 1.55 ± 0.11. Further, the IRF reporter in assay [2] (agonist: 3'3'-cGAMP 10 ug/mL) is 1.44 ± 0.052; in assay [2] (agonist: LPS 0.1 ug/mL), 1.19 ± 0.13; in assay [2] (agonist: MPLA […]) it was 1.19 ± 0.14. Moreover, the viability score in assay [3] is 0.97 (active).

On to `COc1ccc(C=NNC(=O)CSc2nnc(-c3ccccc3)n2-c2ccccc2)cc1OC`, for which the NF-kB reporter in assay [1] (setting [4]) stood at 1.14 ± 0.091; in assay [1] (agonist: LPS 0.1 ug/mL) it was 1.14 ± 0.074; in assay [1] (agonist: MPLA […]) it was 1.09 ± 0.045. The results for the IRF reporter in assay [2] (agonist: 3'3'-cGAMP 10 ug/mL), in assay [2] (agonist: LPS 0.1 ug/mL) and in assay [2] (agonist: MPLA […]) were 0.845 ± 0.059, 0.958 ± 0.056 and 1 ± 0.076, respectively. Besides, the viability score in assay [3] was 0.996 (active).

Consider `CN(C)C=C1C(=O)N(c2nc3ccccc3s2)N=C1CSc1ccc(Cl)cc1`, for which the NF-kB reporter in assay [1] (setting [4]) was found to be 0.945 ± 0.078; in assay [1] (agonist: LPS 0.1 ug/mL), 1.02 ± 0.067; in assay [1] (agonist: MPLA […]), 0.916 ± 0.058. The IRF reporter was found to be 0.843 ± 0.029 in assay [2] (agonist: 3'3'-cGAMP 10 ug/mL), 1.42 ± 0.12 in assay [2] (agonist: LPS 0.1 ug/mL) and 1.15 ± 0.073 in assay [2] (agonist: MPLA […]). The viability score in assay [3] is 1.01 (active).

Turning to `Cc1ccccc1CC(CC(=O)O)C(=O)O` (stereo not given), the values for the NF-kB reporter in assay [1] (setting [4]), in assay [1] (agonist: LPS 0.1 ug/mL) and in assay [1] (agonist: MPLA […]) were 1.1 ± 0.089, 0.979 ± 0.12 and 0.93 ± 0.094, respectively. Besides, the IRF reporter in assay [2] (agonist: 3'3'-cGAMP 10 ug/mL) was 1.03 ± 0.048; in assay [2] (agonist: LPS 0.1 ug/mL), 1.21 ± 0.12; in assay [2] (agonist: MPLA […]), 1.3 ± 0.19. Besides, in assay [3], the viability score is 1.03 (active).

With `CC(=O)N1CCN(C(=O)Cn2cnc(-c3ccc(C)cc3)cc2=O)CC1`, the values for the NF-kB reporter in assay [1] (setting [4]), in assay [1] (agonist: LPS 0.1 ug/mL) and in assay [1] (agonist: MPLA […]) were 0.929 ± 0.095, 1.01 ± 0.1 and 1.06 ± 0.14, respectively. Further, the IRF reporter in assay [2] (agonist: 3'3'-cGAMP 10 ug/mL) was determined as 1.02 ± 0.058; in assay [2] (agonist: LPS 0.1 ug/mL), 1.17 ± 0.24; in assay [2] (agonist: MPLA […]) it was 1.18 ± 0.45. For the same molecule, the viability score in assay [3] was 0.964 (active).

With `CC(C)(C)C1(O)CC(C(F)(F)F)=NN1C(=O)c1ccc([N+](=O)[O-])cc1` (stereo not given), the NF-kB reporter in assay [1] (setting [4]) was found to be 0.644 ± 0.056; in assay [1] (agonist: LPS 0.1 ug/mL), 0.79 ± 0.095; in assay [1] (agonist: MPLA […]) it was 1.01 ± 0.035. Also, the IRF reporter in assay [2] (agonist: 3'3'-cGAMP 10 ug/mL) amounted to 1.38 ± 0.13; in assay [2] (agonist: LPS 0.1 ug/mL), 1.13 ± 0.14; in assay [2] (agonist: MPLA […]), 1.66 ± 0.33. The viability score in assay [3] was 0.941 (active).

In the case of `O=C(CC12CC3CC(CC(C3)C1)C2)N1CCCCC1`, the NF-kB reporter in assay [1] (setting [4]) was 0.863 ± 0.064; in assay [1] (agonist: LPS 0.1 ug/mL), 0.99 ± 0.11; in assay [1] (agonist: MPLA […]) it was 0.949 ± 0.056. The IRF reporter came to 1.1 ± 0.037 in assay [2] (agonist: 3'3'-cGAMP 10 ug/mL), 1.53 ± 0.1 in assay [2] (agonist: LPS 0.1 ug/mL) and 1.23 ± 0.15 in assay [2] (agonist: MPLA […]). Also, the viability score in assay [3] is 0.911 (active).

With `COC(=O)Nc1nc2cc(S(=O)c3ccccc3)ccc2[nH]1` (stereo not given) [Prestw-1459], the NF-kB reporter in assay [1] (setting [4]) came to 1.03 ± 0.087; in assay [1] (agonist: LPS 0.1 ug/mL), 0.896 ± 0.079; in assay [1] (agonist: MPLA […]), 0.932 ± 0.051. In addition, the IRF reporter in assay [2] (agonist: 3'3'-cGAMP 10 ug/mL) was determined as 0.896 ± 0.04; in assay [2] (agonist: LPS 0.1 ug/mL) it was 0.825 ± 0.13; in assay [2] (agonist: MPLA […]) it was 0.884 ± 0.23. The viability score in assay [3] was 0.999 (active).

Take `Br.O=S(=O)(c1ccc(-c2csc(Nc3ccc(Br)cc3)n2)cc1)N1CCOCC1`: the NF-kB reporter in assay [1] (setting [4]) is 0.967 ± 0.084; in assay [1] (agonist: LPS 0.1 ug/mL), 1.08 ± 0.091; in assay [1] (agonist: MPLA […]) it was 1.1 ± 0.046. Moreover, the IRF reporter in assay [2] (agonist: 3'3'-cGAMP 10 ug/mL) turned out to be 0.951 ± 0.17; in assay [2] (agonist: LPS 0.1 ug/mL) it was 1.14 ± 0.049; in assay [2] (agonist: MPLA […]) it was 0.903 ± 0.059. For the same molecule, the viability score in assay [3] was 0.999 (active).

As to `CC(c1ccccc1)c1nnc(NC(=O)c2ccco2)s1` (stereo not given), the NF-kB reporter in assay [1] (setting [4]) is 0.853 ± 0.29; in assay [1] (agonist: LPS 0.1 ug/mL), 1.12 ± 0.12; in assay [1] (agonist: MPLA […]), 1.04 ± 0.1. For the same molecule, the values for the IRF reporter in assay [2] (agonist: 3'3'-cGAMP 10 ug/mL), in assay [2] (agonist: LPS 0.1 ug/mL) and in assay [2] (agonist: MPLA […]) were 0.906 ± 0.027, 1.13 ± 0.23 and 1.3 ± 0.32, respectively. Also, in assay [3], the viability score is 0.968 (active).

On to `CCC(C)NS(=O)(=O)c1ccc([N+](=O)[O-])cc1` (stereo not given), for which the values for the NF-kB reporter in assay [1] (setting [4]), in assay [1] (agonist: LPS 0.1 ug/mL) and in assay [1] (agonist: MPLA […]) were 1.13 ± 0.11, 1.05 ± 0.075 and 0.977 ± 0.034, respectively. Also, the IRF reporter in assay [2] (agonist: 3'3'-cGAMP 10 ug/mL) stood at 0.883 ± 0.05; in assay [2] (agonist: LPS 0.1 ug/mL) it was 1.13 ± 0.1; in assay [2] (agonist: MPLA […]) it was 1.18 ± 0.14. Moreover, in assay [3], the viability score is 0.998 (active).

As for `NC(=O)c1ncn([C@@H]2O[C@H](CO)[C@@H](O)[C@H]2O)c1O`, the NF-kB reporter in assay [1] (setting [4]) is 0.723 ± 0.23; in assay [1] (agonist: LPS 0.1 ug/mL), 1.08 ± 0.069; in assay [1] (agonist: MPLA […]) it was 0.898 ± 0.05. The IRF reporter in assay [2] (agonist: 3'3'-cGAMP 10 ug/mL) worked out at 1.02 ± 0.085; in assay [2] (agonist: LPS 0.1 ug/mL), 1.04 ± 0.086; in assay [2] (agonist: MPLA […]), 1.16 ± 0.094. Further, the viability score in assay [3] was 0.998 (active).

As to `CCN(CC)CCOCCOC(=O)C1(c2ccccc2)CCCC1` [Prestw-387], the NF-kB reporter in assay [1] (setting [4]) was found to be 0.668 ± 0.12; in assay [1] (agonist: LPS 0.1 ug/mL), 1.14 ± 0.12; in assay [1] (agonist: MPLA […]), 0.993 ± 0.12. Moreover, the results for the IRF reporter in assay [2] (agonist: 3'3'-cGAMP 10 ug/mL), in assay [2] (agonist: LPS 0.1 ug/mL) and in assay [2] (agonist: MPLA […]) were 0.684 ± 0.019, 1.03 ± 0.12 and 1.11 ± 0.19, respectively. Besides, the viability score in assay [3] was 0.993 (active).

In the case of `COc1cc2c(cc1OC)C(=O)C(CC1CCN(Cc3ccccc3)CC1)C2` (stereo not given), the NF-kB reporter in assay [1] (setting [4]) was 0.586 ± 0.14; in assay [1] (agonist: LPS 0.1 ug/mL), 0.954 ± 0.058; in assay [1] (agonist: MPLA […]), 1.05 ± 0.066. Also, the IRF reporter in assay [2] (agonist: 3'3'-cGAMP 10 ug/mL) worked out at 0.797 ± 0.027; in assay [2] (agonist: LPS 0.1 ug/mL) it was 0.813 ± 0.096; in assay [2] (agonist: MPLA […]) it was 0.897 ± 0.11. For the same molecule, the viability score in assay [3] was 0.99 (active).

Regarding `CCOC(=O)c1sc(NN=Cc2cccc(Cl)c2)nc1C`, the NF-kB reporter came to 1.04 ± 0.12 in assay [1] (setting [4]), 1.06 ± 0.059 in assay [1] (agonist: LPS 0.1 ug/mL) and 0.89 ± 0.053 in assay [1] (agonist: MPLA […]). The IRF reporter was 0.849 ± 0.039 in assay [2] (agonist: 3'3'-cGAMP 10 ug/mL), 1.57 ± 0.23 in assay [2] (agonist: LPS 0.1 ug/mL) and 1.18 ± 0.18 in assay [2] (agonist: MPLA […]). In addition, the viability score in assay [3] was 1.01 (active).
